Holding throughout (details): concentration: 10 µM; 24 h
For test [1], the system named is HCC1569. Put plainly: cell number relative to DMSO (% of DMSO); higher = more cells (less growth inhibition / toxicity). In outline:
(§1)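 Cells were seeded at 800 per well in 384-well plates with RPMI containing 10% FBS; both HCC1569 and TDF lines were used. Compounds were added at 10 µM for 24 h at 37 °C, in triplicate, before fixation in 3.7% formaldehyde and staining with a rabbit anti-H1.0 antibody, an AlexaFluor 647 secondary and DAPI. H1.0 nuclear intensity or cell number is reported as percent of the plate control using the median of replicates, and HCC1569 values were smoothed for positional effects.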

Test [2] deals with TDF. The test is described as above. In outline: as §1
The test system of test [3] is TDF. Put plainly: H1.0 immunofluorescence intensity relative to DMSO (% of DMSO); higher = stronger H1.0 induction, active = 120 or more. In outline: as §1
For test [4], the system named is HCC1569. In words: H1.0 immunofluorescence intensity relative to DMSO (% of DMSO); higher = stronger H1.0 induction, active = 140 or more. In a few lines:
as §1

Molecules are shown by their SMILES. ± gives the standard deviation of the averaged measurements.
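For H1.0 immunofluorescence intensity relative to DMSO in this document: TDF is a line of transformed human dermal fibroblasts of mesenchymal origin.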
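For cell number relative to DMSO in this document: TDF denotes transformed human dermal fibroblasts of mesenchymal origin.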

In the case of `O.O=P(O)(O)C(O)(Cn1ccnc1)P(=O)(O)O`, the cell number with HCC1569 [1] was 99.2; in the test with TDF [2], 94. The values for the H1.0 immunofluorescence intensity with TDF [3] and in the test with HCC1569 [4] were 94.5 (inactive) and 102 (inactive), respectively.
`O=C(O)C=Cc1ccc(O)c(O)c1` [Caffeic Acid]: the cell number with HCC1569 [1] was found to be 99.9; in the test with TDF [2] it was 115. For the same compound, the H1.0 immunofluorescence intensity in the test with TDF [3] was 87.2 (inactive); in the test on HCC1569 [4], 84.5 (inactive).
As to `CN1CCC(=C2c3ccccc3CC(=O)c3sccc32)CC1` [Ketotifen], the cell number was found to be 104 in the test on HCC1569 [1] and 102 with TDF [2]. Besides, the H1.0 immunofluorescence intensity with TDF [3] was 97.6 (inactive); in the test with HCC1569 [4], 124 (inactive).
Take `CNCC(O)c1ccc(O)c(O)c1.O=C(O)C(O)C(O)C(=O)O` (single isomer, unassigned; (-)) [(-)-Epinephrine bitartrate]: the cell number in the test on HCC1569 [1] stood at 100; in the test on TDF [2], 107. In addition, the H1.0 immunofluorescence intensity with TDF [3] is 90.8 (inactive); in the test with HCC1569 [4], 82.3 (inactive).
As to `C=CC1CN2CCC1CC2C(O)c1ccnc2ccc(OC)cc12.C=CC1CN2CCC1CC2C(O)c1ccnc2ccc(OC)cc12.O=S(=O)(O)O` (stereo unspecified) [Quinidine sulfate], the cell number with HCC1569 [1] was 99; in the test on TDF [2], 99.9. The H1.0 immunofluorescence intensity is 95.4 (inactive) in the test on TDF [3] and 112 (inactive) in the test with HCC1569 [4].
On the same counts, the results for `Cc1c(O)cc2c(c1C)OC(C)(CCCC(C)CCCC(C)CCCC(C)C)CC2` [D-γ-Tocopherol] are 100, 98.7, 98.5 (inactive) and 102 (inactive).
With `O=c1cc(-c2ccccc2)oc2cc(O)cc(O)c12` [Chrysine], the cell number worked out at 101 in the test with HCC1569 [1] and 99.8 with TDF [2]. Also, the H1.0 immunofluorescence intensity in the test on TDF [3] was 93.8 (inactive); with HCC1569 [4] it was 92.7 (inactive).
`Cc1nnc(SCC2=C(C(=O)[O-])N3C(=O)C(NC(=O)Cn4cnnn4)C3SC2)s1.[Na+]` (stereo unspecified) [Cefazolin sodium]: the results for the cell number in the test with HCC1569 [1] and in the test with TDF [2] were 101 and 116, respectively. Also, the figures for the H1.0 immunofluorescence intensity in the test on TDF [3] and with HCC1569 [4] were 87.2 (inactive) and 89.5 (inactive), respectively.
Turning to `CCCCCCCCCCCCCCCC(=O)NC(CN1CCOCC1)C(O)c1ccccc1` (racemic), the cell number in the test with HCC1569 [1] was determined as 103; in the test on TDF [2], 94.8. Also, the H1.0 immunofluorescence intensity is 97.6 (inactive) with TDF [3] and 102 (inactive) in the test on HCC1569 [4].
As for `CCCCNc1cc(C(=O)O)cc(S(N)(=O)=O)c1Oc1ccccc1` [Bumetanide], the values for the cell number in the test on HCC1569 [1] and in the test with TDF [2] were 102.7 ± 0.95 and 105 ± 2, respectively. For the same compound, the H1.0 immunofluorescence intensity in the test with TDF [3] was 96.4 (inactive); with HCC1569 [4], 100 (inactive).
The corresponding values for `CCOC(=O)C1=C(COCCN)NC(C)=C(C(=O)OC)C1c1ccccc1Cl` (stereo unspecified) [Amlodipine] are 98.4, 106, 93.5 (inactive) and 106 (inactive).
Turning to `CN1C(C(=O)Nc2ccccn2)=C(O)c2sccc2S1(=O)=O` [Tenoxicam], the cell number with HCC1569 [1] came out at 100; with TDF [2], 87.8. Also, the results for the H1.0 immunofluorescence intensity in the test with TDF [3] and in the test on HCC1569 [4] were 95 (inactive) and 93.3 (inactive), respectively.
On the same counts, the results for `CCC(=C(c1ccccc1)c1ccc(OCCN(C)C)cc1)c1ccccc1` [Tamoxifen] are 103, 99.1, 97.7 (inactive) and 114 (inactive).
Turning to `CC(C(=O)O)c1ccc2c(c1)Cc1cccnc1O2` (stereo unspecified) [Pranoprofen], the cell number was 98.6 with HCC1569 [1] and 94.7 in the test on TDF [2]. For the same compound, the H1.0 immunofluorescence intensity in the test with TDF [3] was 103 (inactive); with HCC1569 [4] it was 102 (inactive).
The corresponding values for `CC(=O)NCCc1ccc(O)c(O)c1` [N-Acetyldopamine monohydrate] are 101, 111, 96.7 (inactive) and 91.4 (inactive).
The corresponding values for `NC(=O)N1c2ccccc2C=Cc2ccccc21` [Carbamazepine] are 101 ± 6.6, 111 ± 1.5, 92.6 (inactive) and 97 (inactive).
Take `Cl.NC12CC3CC(CC(C3)C1)C2` [Amantadine.HCl]: the cell number in the test on HCC1569 [1] and in the test on TDF [2] was 103 throughout. Besides, the H1.0 immunofluorescence intensity in the test on TDF [3] was 92.2 (inactive); in the test on HCC1569 [4] it was 99 (inactive).
For `CN(C)CCCN1c2ccccc2Sc2ccc(Cl)cc21.Cl` [Chlorpromazine hydrochloride], the cell number is 88.5 in the test with HCC1569 [1] and 64.4 with TDF [2]. Besides, the H1.0 immunofluorescence intensity in the test on TDF [3] was 135 (active); with HCC1569 [4] it was 144 (active).
As to `NC(=O)c1ccc(N(C(N)=O)c2c(F)cccc2F)nc1-c1ccc(F)cc1F`, the cell number in the test on HCC1569 [1] was 105; with TDF [2], 104. Besides, the figures for the H1.0 immunofluorescence intensity with TDF [3] and in the test with HCC1569 [4] were 94.8 (inactive) and 90.2 (inactive), respectively.
Consider `CC(C)C(CO)Nc1nc(Nc2cc(N)cc(Cl)c2)c2ncn(C(C)C)c2n1` (stereo unspecified), for which the cell number with HCC1569 [1] came out at 60.6; with TDF [2], 45.9. Also, the H1.0 immunofluorescence intensity was 111 (inactive) in the test with TDF [3] and 177 (active) with HCC1569 [4].
For `O=C(Nc1cccc(Nc2cc(Nc3cccc(C(F)(F)F)c3)ncn2)c1)C1CC1` [EGFR Inhibitor], the cell number in the test with HCC1569 [1] turned out to be 54.7; in the test on TDF [2], 8.22. For the same compound, the H1.0 immunofluorescence intensity in the test on TDF [3] was 178 (active); with HCC1569 [4], 186 (active).
Consider `CCN(CC)CCNC(=O)c1cc(Cl)c(N)cc1OC` [Metoclopramide], for which the cell number came to 102 with HCC1569 [1] and 105 in the test on TDF [2]. The H1.0 immunofluorescence intensity was 97.1 (inactive) with TDF [3] and 108 (inactive) in the test with HCC1569 [4].
With `CC(=O)NC1C(N=C(N)N)C=C(C(=O)O)OC1C(O)C(O)CO` (stereo unspecified), the cell number was found to be 102 in the test on HCC1569 [1] and 115 in the test on TDF [2]. Besides, the H1.0 immunofluorescence intensity with TDF [3] is 99.2 (inactive); in the test with HCC1569 [4], 99 (inactive).
For `C=CC(=O)Nc1cc2c(Nc3ccc(F)c(Cl)c3)ncnc2cc1OCCCN1CCOCC1.Cl.Cl` [Canertinib], the figures for the cell number in the test with HCC1569 [1] and in the test with TDF [2] were 75.8 and 87.4, respectively. Moreover, the figures for the H1.0 immunofluorescence intensity in the test on TDF [3] and in the test with HCC1569 [4] were 108 (inactive) and 125 (inactive), respectively.

The values are drawn from the supplement of paper PMC7156485.
